# A selection: hits, their analogues and other compounds. The true share with any hit is near 2.5%.
# Cruzain inh Det = cruzain (T. cruzi) inhibition with detergent. hit rate 0.43% among 200,000. purified cruzain, Z-FR-AMC fluorescence, 0.01% Triton. AID 1478. Potency, µM, for the others: max response, negative = inhibition, actives largely listed as inhibitors;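 note: plate controls were neutral wells for no effect and buffer without enzyme for full effect; nearly all actives have a fitted effect of over 40% in size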
# Target sequence (P25779 123-467 limits assumed): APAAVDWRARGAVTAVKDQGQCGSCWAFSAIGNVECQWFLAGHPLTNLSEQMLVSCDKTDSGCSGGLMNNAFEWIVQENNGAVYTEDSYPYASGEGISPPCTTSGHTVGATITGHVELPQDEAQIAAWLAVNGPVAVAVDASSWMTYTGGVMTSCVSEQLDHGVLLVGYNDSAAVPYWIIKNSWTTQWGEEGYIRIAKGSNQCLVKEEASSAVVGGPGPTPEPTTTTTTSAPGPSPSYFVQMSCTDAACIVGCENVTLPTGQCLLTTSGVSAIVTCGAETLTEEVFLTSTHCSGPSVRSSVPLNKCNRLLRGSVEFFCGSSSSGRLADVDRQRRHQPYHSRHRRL
#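 Cysteine protease activity tested under reducing, mildly acidic conditions (100 mM sodium acetate pH 5.5, 5 mM DTT) plus 0.01% Triton X-100. Cruzain 1.5 nM; substrate Z-FR-AMC 2 uM; 15 min compound preincubation at room temperature.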
# Cruzain noTriton = blocks cruzain activity in detergent-free assay. P25779. AID 1476. hit rate 2.3% among 200,000. purified cruzain, Z-FR-AMC fluorescence, no detergent. Potency, µM, for inactives: max response, negative = inhibition, usual class: inhibitors;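 note: plate controls were enzyme without inhibitor for no effect and buffer without enzyme for full effect; nearly all actives have a fitted effect of over 40% in size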
#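 Purified cruzain at 1.5 nM, pre-incubated 15 min with compound at room temperature in 100 mM sodium acetate pH 5.5, 5 mM DTT, 0.00005% Triton X-100. Reaction started with 2 uM Z-FR-AMC; AMC fluorescence increase over 60 s gives rate.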
# * = called active by the depositor; ? = inconclusive; nt = no result shown; ! = a repeat was not active. Calls come from the whole dose curve; as a rule, active = well fitted curve in the direction sought with a large enough effect; inconclusive = small, poorly fitted or top-dose-only effect, or another doubt; inactive = no such curve, though single readings can be large; an effect the other way counts as inactive or inconclusive. Potency is the fitted concentration of half-maximal effect.
SMILES,Cruzain inh Det,Cruzain noTriton
O=C(COC(=O)c1n[nH]c2ccccc12)Nc1ccc([N+](=O)[O-])cc1,-6%,10µM*
CCc1cc2c(-c3ccccc3)cc(=O)oc2c(CN2CCOCC2)c1O,-6%,4%
CC(C)C(=O)c1cc2c(cc1NC(=O)Nc1cccc3ccccc13)OCCO2,-2%,25%
O=C(CCCN1C(=O)/C(=C/c2cccs2)SC1=S)NNC(=O)c1ccccc1O,-4%,-12%
CCc1ccccc1NC(=O)COc1ccc2c(=O)c(Oc3cc(C)ccc3C)coc2c1,-5%,?
Oc1oc(-c2ccco2)nc1C=Nc1ccccc1,-21%,-9%
Cc1ccc(C(=O)c2cnc3ccccc3c2-c2ccccc2)cc1,-1%,5%
Cc1cc(/C=C2/C(=O)N(C)C(=S)N2C)c(C)n1C1CC1,-9%,-21%
COc1ccc(-c2csc(-n3ncc(-c4cccs4)c3N)n2)cc1,5%,1.6µM*
O=C(O)[C@H](C1NCCS1)N1Cc2ccccc2C1 (some centres undefined),10%,1%
COc1ccc(Cl)cc1NC(=O)CSc1ccc(-c2sc(C)nc2C)nn1,-4%,-3%
COc1ccc(OC)c(Nc2nc(-c3sc(NC(=O)c4ccccc4)nc3C)cs2)c1,6%,?
CC(C)(C)NCC(O)c1ccccc1Cl (centres undefined),3%,-7%
Cc1ccc(-n2c(C)cc(/C=C3/C(=O)NC(=O)N(Cc4ccco4)C3=O)c2C)cc1,-5%,-10%
CN1/C(=C\C(=O)COC(=O)CNC(=O)c2ccc3ccccc3c2)C(C)(C)c2ccccc21,-24%,25µM*
CCOC(=O)c1c(-c2ccccc2)csc1NC(=O)c1cc(=O)c2ccc(C)cc2o1,-2%,-3%
COc1ccc(-c2cc(-c3ccccc3)nc(SCC(=O)Nc3ccccc3F)c2C#N)cc1,1%,-6%
CNC(=O)c1c(NC(=O)c2ccc(S(=O)(=O)N3CCCC(C)C3)cc2)sc2c1CCC2 (centres undefined),-2%,-5%
COc1ccccc1-c1nn(CCC(=O)Nc2cccc(C(C)=O)c2)c2nc(C)cc(C)c12,-5%,?
CCCCOc1ccc(S(=O)(=O)Nc2ccc(NC(C)=O)cc2)cc1,-9%,-5%
CCCOc1ccccc1NC(=O)CC1Nc2ccccc2NC1=O (centres undefined),-4%,13µM*
CCOC(=O)c1cc2c(=O)n3ccccc3nc2n(C)c1=NC(=O)c1c(-c2ccccc2Cl)noc1C,1%,8%
COc1cc(S(=O)(=O)n2ccnc2C(C)C)ccc1Br,-1%,-3%
COC(=O)c1sccc1NC(=S)N1CCN(c2cccc(C)c2C)CC1,-2%,16µM*
O=C(Cn1c(=O)n(Cc2ccco2)c(=O)c2ccccc21)Nc1cccc(F)c1,-9%,-19%
SMILES,Cruzain inh Det,Cruzain noTriton
O=C(O)CCNS(=O)(=O)c1ccc(Oc2ccccc2)cc1,5%,-6%
CCc1ccc(NC(=O)c2sc(-n3nc(C)c(Cc4ccc(OC)cc4)c3C)nc2C)cc1,0%,-6%
Cc1ccc(C)c(CN2C(=O)c3ccccc3Sc3ccc(C(=O)NCc4cccs4)cc32)c1,0%,?
COC(=O)c1sc(-c2ccccc2)cc1NC(=O)c1ccc(F)cc1,-3%,10µM*
O=C(c1ccccc1)c1nc2ccccc2n(CCCn2c(=O)c(C(=O)c3ccccc3)nc3ccccc32)c1=O,-1%,10µM*
CCc1c(C)c2ccc(O)c(CN3CCN(c4ccccc4)CC3)c2oc1=O,-6%,-14%
CCOC(=O)/C(C#N)=C/c1c[nH]c2ccccc12,-15%,1%
CC1=CC(C)(C)n2c(O)c(N=NC(N)=S)c3c(C)ccc1c32,?,20µM*
CN1CCN(c2ncncc2-c2cccnc2)CC1,1%,-5%
O=C(N/N=C/c1cccc([N+](=O)[O-])c1)c1ccc(COc2ccccc2-c2ccccc2)cc1,-7%,20µM*
O=C(O)C[C@H](S)C(=O)O,3%,-8%
O=C(CN1C(=O)/C(=C\C=C\c2ccccc2)SC1=S)Nc1ccc(F)cc1,-7%,6.3µM*
OCc1ccccc1N=c1ssnc1Cl,-3%,25µM*
CC1=NN(c2nc(-c3ccc(C)cc3)cs2)C(=O)C1N=Nc1ccc2ccccc2c1 (centres undefined),-7%,3.2µM*
CCN(CC)S(=O)(=O)c1ccc(N2CCCCS2(=O)=O)cc1,0%,?
COc1ccc(C2CC(c3cccs3)=NN2C(=O)CSc2nc3c(cnn3-c3ccccc3)c(=O)[nH]2)cc1 (centres undefined),-9%,32µM*
Cc1ccccc1Nc1nc(Nc2ccccc2C)nc(SC2=NCCS2)n1,4%,?
Cc1ccn2c(Nc3c(C)cccc3C)c(-c3ccsc3)nc2c1,-13%,?
COc1cccc(CNC(=O)CCc2c(C)nn(-c3ccc(N4CCCC4)nn3)c2C)c1,-3%,6%
N#Cc1cccc(NC(=O)C2CCN(S(=O)(=O)c3ccc4[nH]c(=O)ccc4c3)CC2)c1,-2%,-4%
Cc1ccc(-n2nc3c(c2NC(=O)/C=C\c2ccc4c(c2)OCO4)CSC3)c(C)c1,-6%,25µM*
CCOc1ccc(C(=O)NCC(=O)OCC(=O)c2ccc3c(c2)-c2ccccc2C3)cc1,-13%,?
O=C(COC(=O)c1cccs1)Nc1ccccc1,2%,-1%
Cc1nc(NC(=O)CSc2nnc(-c3ccccc3)c(-c3ccccc3)n2)c(Cl)cc1Cl,-13%,?
Cn1c(CS/C(N)=N/N=C/c2ccccc2)c(Br)c(=O)n1-c1ccccc1,?,32µM*
SMILES,Cruzain inh Det,Cruzain noTriton
COc1cccc(OCc2nc3c4cnn(-c5ccccc5)c4ncn3n2)c1,8%,25µM*
COc1cccc(C(=O)c2sc(Nc3ccc(C)cc3C)c(S(=O)(=O)c3ccccc3)c2N)c1,-4%,7.9µM*
O=C(Cn1nnc(-c2ccc(Cl)cc2)n1)NCCC1=CCCCC1,10%,20µM*
Cc1ccc(O)c(C2=Nc3ccccc3N=C(c3ccc([N+](=O)[O-])cc3)C2)c1,-8%,20µM*
CN(C)S(=O)(=O)c1ccc2c(c1)N(CC(=O)N1CCN(c3ccccc3F)CC1)CCS2,-4%,13%
COc1ccc2nc(NC(=O)CSc3nc4ccccc4o3)sc2c1,5%,-18%
COc1ccc2cc3cc(C(=O)NCc4ccco4)oc3nc2c1,-8%,6%
COc1ccc(-c2nc3cnc(Nc4cccc(OC)c4)nc3n(C[C@H]3CCCO3)c2=O)cc1,3%,-16%
COC(=O)c1c(-n2c(C)cc(C=O)c2C)sc2c1CCCC2,4%,7.9µM*
CC1=C(C(=O)Nc2ccc(C)cc2C)C(c2cc(Br)ccc2F)n2ncc(C(=O)Nc3ccc(C)cc3)c2N1 (centres undefined),-1%,-29%
COc1ccccc1NC(=O)c1c(Nc2ccccc2C)sc(C(=O)Nc2cccc(Cl)c2)c1N,2%,3.2µM*
Cc1cccc(NC(=O)c2ccc(N3CCCCC3)c([N+](=O)[O-])c2)n1,0%,-9%
O=S(=O)(c1ccccc1)N(CC(F)(F)F)c1ccc(C(O)(C(F)(F)F)C(F)(F)F)cc1,-2%,5%

# Source: PubChem BioAssay (National Center for Advancing Translational Sciences (NCATS))
